Unmarked numbers belong to inactive results. Inconclusive results are not listed. Entries that show only a call come without a potency. Activity calls are given as the source filed them. Unless noted, calls follow the shape of the dose curve; as a rule, active = well fitted curve in the direction sought with a large enough effect; inconclusive = small, poorly fitted or top-dose-only effect, or another doubt; inactive = no such curve, though single readings can be large; an effect the other way counts as inactive or inconclusive.
Assays:
[1] = target: Cytochrome P450 1A2 (Homo sapiens) (UniProt P05177); assay: p450-cyp1a2 (AID 410; calls by dose curve; also: potency is read from the fitted curve at half-maximal effect)
Sequence of Cytochrome P450 1A2 (Homo sapiens) (P05177 whole entry, looked up): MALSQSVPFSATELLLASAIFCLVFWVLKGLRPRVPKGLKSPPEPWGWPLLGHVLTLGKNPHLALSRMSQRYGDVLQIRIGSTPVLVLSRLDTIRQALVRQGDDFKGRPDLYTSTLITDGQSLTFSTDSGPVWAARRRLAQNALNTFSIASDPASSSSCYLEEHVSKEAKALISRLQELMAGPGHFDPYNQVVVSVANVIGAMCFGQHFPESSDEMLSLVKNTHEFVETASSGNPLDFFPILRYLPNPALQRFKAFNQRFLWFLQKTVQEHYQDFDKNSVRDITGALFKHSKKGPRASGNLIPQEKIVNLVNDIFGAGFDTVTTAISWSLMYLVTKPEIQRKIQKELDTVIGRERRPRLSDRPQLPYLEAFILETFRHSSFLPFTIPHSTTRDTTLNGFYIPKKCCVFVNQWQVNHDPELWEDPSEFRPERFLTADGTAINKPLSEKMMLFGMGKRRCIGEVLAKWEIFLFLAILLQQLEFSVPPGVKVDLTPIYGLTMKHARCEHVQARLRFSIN
How it was run: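 Read-out is luminescence from luciferin produced by CYP1A2 demethylation of Luciferin-ME (100uM, at Km). Detection reagent stopped the 60 min NADPH-dependent reaction; signals were normalized to 57 uM furafylline.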

[2] = target: Glucocorticoid receptor (Homo sapiens) (UniProt P04150); assay: GR-GFP Redistribution (AID 450;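 active = compounds whose dose series gives a full or clear partial fitted curve of increased nuclear translocation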; also: potency is read from the fitted curve at half-maximal effect); conditions: U2OS GR-GFP nuclear translocation, laser cytometry, 2 h
Sequence of Glucocorticoid receptor (Homo sapiens) (P04150 whole entry, looked up, the tested form may be a part): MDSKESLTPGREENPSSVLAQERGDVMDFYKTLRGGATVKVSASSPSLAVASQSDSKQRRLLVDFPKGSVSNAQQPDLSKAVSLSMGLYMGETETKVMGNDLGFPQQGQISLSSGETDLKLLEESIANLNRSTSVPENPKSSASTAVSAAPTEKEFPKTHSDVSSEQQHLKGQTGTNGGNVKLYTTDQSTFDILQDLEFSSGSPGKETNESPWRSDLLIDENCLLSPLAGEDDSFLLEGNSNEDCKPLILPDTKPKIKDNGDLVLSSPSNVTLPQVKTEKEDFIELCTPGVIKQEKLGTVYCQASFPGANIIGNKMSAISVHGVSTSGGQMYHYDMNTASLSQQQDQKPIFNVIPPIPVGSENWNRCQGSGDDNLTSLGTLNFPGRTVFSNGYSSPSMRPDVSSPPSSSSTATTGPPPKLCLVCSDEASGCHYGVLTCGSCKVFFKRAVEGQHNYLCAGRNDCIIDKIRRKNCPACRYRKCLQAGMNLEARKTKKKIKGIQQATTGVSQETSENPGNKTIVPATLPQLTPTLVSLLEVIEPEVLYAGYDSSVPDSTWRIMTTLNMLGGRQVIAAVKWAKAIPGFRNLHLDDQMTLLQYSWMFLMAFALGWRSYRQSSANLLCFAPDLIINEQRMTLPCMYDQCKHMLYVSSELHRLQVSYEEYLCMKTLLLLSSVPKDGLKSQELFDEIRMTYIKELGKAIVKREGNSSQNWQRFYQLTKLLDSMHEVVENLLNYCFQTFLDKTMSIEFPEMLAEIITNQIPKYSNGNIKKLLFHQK

[3] = target: Mitogen-activated protein kinase 10 (Mus musculus) (UniProt Q61831); assay: JNK3 AlphaScreen Assay (AID 530; active = well fitted curve in either direction with a large enough effect, not every such curve was filed as active;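 also: kinase came from lysate of stimulated human HepG2 cells; signal reports phosphorylation of biotinylated GST-cJun 1-79 at Ser73 with 10 µM ATP; series mostly up to about 57 µM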)
How it was run: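 Kinase buffer: 20 mM Tris-HCl pH 7.6, 10 mM MgCl2, 1 mM DTT, 0.1 mM Na3VO4, 0.01% Tween-20; ATP 10 uM. Substrate biotin-GST-cJun(1-79), enzyme from activated HepG2 lysates. Detection by Ser73 phospho-antibody AlphaScreen.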

[4] = target: 3',5'-cyclic-AMP phosphodiesterase 4B (Homo sapiens) (UniProt Q07343); assay: qHTS Assay for Inhibitors of PDE-IV (AID 607; active = well fitted activation curve with a large enough effect in the main read-out, with a control signal flat, not every such curve was filed as active)
Sequence of 3',5'-cyclic-AMP phosphodiesterase 4B (Homo sapiens) (Q07343 whole entry, looked up): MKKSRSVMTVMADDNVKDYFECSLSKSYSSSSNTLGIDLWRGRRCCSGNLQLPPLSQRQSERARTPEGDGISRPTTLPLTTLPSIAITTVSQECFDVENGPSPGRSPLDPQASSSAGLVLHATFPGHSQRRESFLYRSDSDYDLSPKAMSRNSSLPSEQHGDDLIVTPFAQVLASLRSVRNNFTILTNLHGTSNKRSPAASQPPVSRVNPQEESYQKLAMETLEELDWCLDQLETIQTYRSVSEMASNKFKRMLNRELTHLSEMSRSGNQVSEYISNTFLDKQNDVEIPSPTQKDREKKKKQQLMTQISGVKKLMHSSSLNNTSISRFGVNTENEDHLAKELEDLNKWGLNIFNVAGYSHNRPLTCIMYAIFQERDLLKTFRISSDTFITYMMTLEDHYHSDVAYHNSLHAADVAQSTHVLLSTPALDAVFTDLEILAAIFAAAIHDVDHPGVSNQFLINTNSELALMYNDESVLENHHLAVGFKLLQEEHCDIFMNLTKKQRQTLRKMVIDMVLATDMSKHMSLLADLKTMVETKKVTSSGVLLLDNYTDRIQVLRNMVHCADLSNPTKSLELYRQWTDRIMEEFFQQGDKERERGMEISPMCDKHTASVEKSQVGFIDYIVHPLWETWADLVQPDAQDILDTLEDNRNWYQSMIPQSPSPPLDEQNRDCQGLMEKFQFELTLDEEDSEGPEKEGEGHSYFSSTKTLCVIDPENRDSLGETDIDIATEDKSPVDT
How it was run: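 HEK293 ACTOne cells with CNG channel (1000/well), endogenous PDE4; membrane potential dye, compounds up to 22.9 uM final. Fluorescence Ex 535/Em 590; RO 20-1724 (100 uM final) as reference.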

[5] = target: Ubiquitin carboxyl-terminal hydrolase 1 (Homo sapiens) (UniProt O94782); assay: Inhibitors of USP1/UAF1: Pilot qHTS (AID 504865);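 also: rhodamine fluorescence freed from ubiquitin-rhodamine substrate followed over time; top concentration of the series differs between compounds; nearly all actives have a fitted effect of over 35% in size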
Sequence of Ubiquitin carboxyl-terminal hydrolase 1 (Homo sapiens) (O94782 whole entry, looked up): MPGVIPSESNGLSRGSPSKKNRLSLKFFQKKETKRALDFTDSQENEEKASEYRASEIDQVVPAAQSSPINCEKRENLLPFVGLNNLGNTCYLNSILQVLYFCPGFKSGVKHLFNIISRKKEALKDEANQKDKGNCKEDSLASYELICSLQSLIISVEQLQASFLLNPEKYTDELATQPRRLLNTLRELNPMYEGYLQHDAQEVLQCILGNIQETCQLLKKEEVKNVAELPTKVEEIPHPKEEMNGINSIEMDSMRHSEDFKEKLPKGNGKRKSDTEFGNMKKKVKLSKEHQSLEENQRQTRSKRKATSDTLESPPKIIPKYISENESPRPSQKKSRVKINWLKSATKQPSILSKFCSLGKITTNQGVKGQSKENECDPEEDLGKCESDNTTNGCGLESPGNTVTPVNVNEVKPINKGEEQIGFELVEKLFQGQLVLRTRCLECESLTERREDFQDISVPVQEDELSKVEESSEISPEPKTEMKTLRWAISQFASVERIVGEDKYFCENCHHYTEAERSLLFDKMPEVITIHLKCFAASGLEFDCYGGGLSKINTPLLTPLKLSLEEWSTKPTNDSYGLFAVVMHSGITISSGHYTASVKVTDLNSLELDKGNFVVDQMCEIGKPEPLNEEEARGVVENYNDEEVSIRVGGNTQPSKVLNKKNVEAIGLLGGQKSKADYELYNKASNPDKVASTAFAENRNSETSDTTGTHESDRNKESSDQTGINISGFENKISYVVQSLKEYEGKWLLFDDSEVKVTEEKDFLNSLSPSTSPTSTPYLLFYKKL
How it was run: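 1nM USP1/UAF1 + cpd, 15 min RT; start w/ Ub-Rho 150nM final; kinetic FL 480/540 nm, 6 reads q60 s. Buffer 50mM HEPES pH 7.8, 0.5mM EDTA, 1mM TCEP, 0.01% Tween-20, 0.1 mg/ml BSA.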

[6] = target: DNA dC->dU-editing enzyme APOBEC-3G (Homo sapiens) (UniProt Q9HC16); assay: qHTS for inhibitors of Vif-A3G interactions: Validation (AID 588379)
Sequence of DNA dC->dU-editing enzyme APOBEC-3G (Homo sapiens) (Q9HC16 whole entry, looked up): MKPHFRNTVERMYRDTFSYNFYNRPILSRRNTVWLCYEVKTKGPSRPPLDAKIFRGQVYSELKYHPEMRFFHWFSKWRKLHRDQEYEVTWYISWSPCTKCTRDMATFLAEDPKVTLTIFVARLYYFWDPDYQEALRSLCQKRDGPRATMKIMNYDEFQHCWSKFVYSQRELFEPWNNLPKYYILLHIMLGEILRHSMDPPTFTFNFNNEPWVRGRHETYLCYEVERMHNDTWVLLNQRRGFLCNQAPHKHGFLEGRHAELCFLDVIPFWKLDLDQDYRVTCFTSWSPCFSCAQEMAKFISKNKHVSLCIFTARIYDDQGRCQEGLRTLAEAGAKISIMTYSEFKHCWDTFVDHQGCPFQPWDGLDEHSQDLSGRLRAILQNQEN
How it was run: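 Yellow fluorescence (Ex 488, Em 500-530) of Vif-coexpressing HeLa A3G-eYFP cells, scanned by Acumen cytometer, reports blocked A3G degradation. Cells plated at 700/well overnight at 37 deg C before compound addition, then a further overnight compound incubation at 37 deg C.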

[7] = tested on: Zika virus NS2B-NS3 protease; assay: Primary screen GU AMC qHTS for Zika virus inhibitors (AID 1347154); also: nearly all actives have a fitted effect of over 70% in size
How it was run: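 Fluorogenic AMC-substrate cleavage by noncovalent NS2B-NS3 protease complex (25 nM, pH 8.0 Tris buffer with Tween 20) followed for 15 minutes at room temperature (~20% conversion). Percent inhibition from ex340/em450 signal change, fitted by 4-parameter Hill equation.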

[8] = Primary qHTS for small molecule stabilizers of the endoplasmic reticulum resident proteome: Secreted ER Calcium Modulated Protein (SERCaMP) assay (AID 1508630)
How it was run: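 The SH-SY5Y reporter protocol was run at 3 concentrations up to 38.3 uM (primary) or 11 concentrations (follow-up): 16 h compound, 100 nM thapsigargin for 4 h, then extracellular luciferase luminescence.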

[9] = target: Glucocorticoid receptor (Homo sapiens) (UniProt P04150); assay: GR-EFC Redistribution (AID 451; calls by dose curve; also: potency is read from the fitted curve at half-maximal effect); conditions: CHO-K1 GR-EFC translocation, beta-gal luminescence, 2 h
How it was run: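 Translocation of GR-ED fusion to nuclear EA restores b-gal, read by luminescence after 1 h room-temperature detection. Engineered CHO-K1 biosensor cells, 1,000/well, exposed 2 h at 37 C to titrations up to 46 uM final.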

[10] = target: Cytochrome P450 3A4 (Homo sapiens) (UniProt P08684); assay: qHTS Assay for Activators of Cytochrome P450 3A4 (AID 885); also: nearly all actives have a fitted effect of over 65% in size
Sequence of Cytochrome P450 3A4 (Homo sapiens) (P08684 whole entry, looked up): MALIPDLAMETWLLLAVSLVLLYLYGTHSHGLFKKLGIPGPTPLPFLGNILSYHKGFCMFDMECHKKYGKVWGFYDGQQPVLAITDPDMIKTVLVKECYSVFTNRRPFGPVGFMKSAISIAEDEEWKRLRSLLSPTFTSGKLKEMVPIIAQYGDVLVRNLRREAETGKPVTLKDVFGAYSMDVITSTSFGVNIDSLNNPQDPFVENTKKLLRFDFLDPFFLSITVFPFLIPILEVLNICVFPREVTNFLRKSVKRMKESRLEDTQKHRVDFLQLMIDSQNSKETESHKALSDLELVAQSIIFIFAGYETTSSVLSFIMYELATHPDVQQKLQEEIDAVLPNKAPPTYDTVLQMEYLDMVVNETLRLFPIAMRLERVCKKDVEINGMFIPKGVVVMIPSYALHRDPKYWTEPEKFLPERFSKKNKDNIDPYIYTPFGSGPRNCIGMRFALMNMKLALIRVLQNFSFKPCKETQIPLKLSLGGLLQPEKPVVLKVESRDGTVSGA
How it was run: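 Human CYP3A4 dealkylates Luciferin-PPXE to luciferin, which luciferase detection converts to light. Substrate was at its KM (25uM), buffer 200mM KPO4, reaction 60 min at RT.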

[11] = target: Cytochrome P450 3A4 (Homo sapiens) (UniProt P08684); assay: qHTS Assay for Inhibitors and Substrates of Cytochrome P450 3A4 (AID 884); also: potency is read from the fitted curve at half-maximal effect; nearly all actives have a fitted effect of over 50% in size
How it was run: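 Luminescent readout of luciferin produced by CYP3A4 (20 nM) dealkylation of Luciferin-PPXE, 25 uM (its KM). NADPH-driven reaction ran 60 min at RT after 10 min compound preincubation; data scaled to 57 uM ketoconazole as 100% inhibition.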

[12] = target: Cytochrome P450 2C9 (Homo sapiens) (UniProt P11712); assay: qHTS Assay for Inhibitors and Substrates of Cytochrome P450 2C9 (AID 883); also: potency is read from the fitted curve at half-maximal effect; nearly all actives have a fitted effect of over 60% in size
Sequence of Cytochrome P450 2C9 (Homo sapiens) (P11712 whole entry, looked up): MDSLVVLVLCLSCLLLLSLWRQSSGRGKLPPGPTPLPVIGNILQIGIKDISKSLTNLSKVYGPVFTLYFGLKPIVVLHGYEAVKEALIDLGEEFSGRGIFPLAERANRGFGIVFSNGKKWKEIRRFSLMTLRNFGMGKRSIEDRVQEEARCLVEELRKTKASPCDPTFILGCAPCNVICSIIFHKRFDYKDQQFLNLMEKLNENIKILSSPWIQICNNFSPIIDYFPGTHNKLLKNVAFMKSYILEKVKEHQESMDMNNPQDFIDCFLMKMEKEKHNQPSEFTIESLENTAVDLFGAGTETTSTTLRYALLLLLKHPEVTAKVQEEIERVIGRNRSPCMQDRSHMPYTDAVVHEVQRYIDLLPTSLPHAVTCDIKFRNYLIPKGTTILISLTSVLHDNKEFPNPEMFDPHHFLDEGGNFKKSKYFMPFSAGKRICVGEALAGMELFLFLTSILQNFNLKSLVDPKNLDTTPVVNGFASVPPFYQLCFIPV
How it was run: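 Luminescent read-out of deoxyluciferin hydroxylation, normalized to 57uM sulphaphenazole (AC100). Reaction: 10nM enzyme, 100uM Luciferin-H (equal to KM), 25mM KPO4, 10 min compound preincubation, then 60 min with NADPH regeneration, both at 37C.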

[13] = target: Cytochrome P450 2C19 (Homo sapiens) (UniProt P33261); assay: qHTS Assay for Inhibitors and Substrates of Cytochrome P450 2C19 (AID 899); also: potency is read from the fitted curve at half-maximal effect; nearly all actives have a fitted effect of over 60% in size
How it was run: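 Luminescence readout of luciferin formed from 10uM Luciferin-H EGE (KM level) by 5 nM CYP2C19 in 50mM KPO4. 60 min NADPH-driven reaction at 37C after 10 min compound preincubation; data scaled to 57uM ketoconazole inhibition.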

[14] = target: Cytochrome P450 2D6 (Homo sapiens) (UniProt P10635); assay: qHTS Assay for Inhibitors and Substrates of Cytochrome P450 2D6 (AID 891); also: potency is read from the fitted curve at half-maximal effect; nearly all actives have a fitted effect of over 60% in size
Sequence of Cytochrome P450 2D6 (Homo sapiens) (P10635 whole entry, looked up): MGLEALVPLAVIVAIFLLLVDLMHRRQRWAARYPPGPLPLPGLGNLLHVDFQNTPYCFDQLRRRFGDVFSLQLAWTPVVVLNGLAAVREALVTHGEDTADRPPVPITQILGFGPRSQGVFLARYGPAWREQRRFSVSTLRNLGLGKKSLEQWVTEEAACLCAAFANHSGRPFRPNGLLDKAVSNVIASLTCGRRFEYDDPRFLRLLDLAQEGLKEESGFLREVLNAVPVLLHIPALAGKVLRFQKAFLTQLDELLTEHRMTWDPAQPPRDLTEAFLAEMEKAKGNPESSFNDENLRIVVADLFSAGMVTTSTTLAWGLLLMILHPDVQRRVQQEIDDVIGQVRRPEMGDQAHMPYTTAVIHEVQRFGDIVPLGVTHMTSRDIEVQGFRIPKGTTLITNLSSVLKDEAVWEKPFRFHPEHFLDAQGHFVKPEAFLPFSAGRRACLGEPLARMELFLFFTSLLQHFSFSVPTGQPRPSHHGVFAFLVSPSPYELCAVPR
How it was run: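 Luminescent read-out of luciferin formed by 5 nM human CYP2D6 demethylating 30 uM Luciferin-ME EGE (Km level) over 60 min at room temperature after NADPH regeneration addition. Data normalized to full inhibition by 1.43 uM quinidine.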

CCn1c(=O)[nH]c2ccccc21
Potency [1]: 31.6 µM (active)
Potency [2]: > 46 µM
Potency [3]: inactive
Potency [4]: inactive
Potency [5]: inactive
Potency [6]: inactive
Potency [7]: inactive
Potency [8]: inactive

c1cc2c(cc1C1CCCCC1)c1c3n2CCN[C@H]3CCC1
Potency [1]: 15.8 µM (active)
Potency [2]: > 46 µM
Potency [9]: > 46 µM
Potency [3]: inactive
Potency [10]: inactive
Potency [6]: inactive
Potency [7]: inactive
Potency [8]: inactive

CCCCC(=O)NCCc1c(Cc2ccccc2)[nH]c2ccccc12
Potency [1]: 3.16 µM (active)
Potency [3]: inactive
Potency [11]: 0.794 µM (active)
Potency [10]: inactive
Potency [6]: inactive
Potency [7]: inactive
Potency [8]: inactive

CCCCC[C@H](O)/C=C/[C@H]1C=CC(=O)[C@@H]1C/C=C\CCCC(=O)O
Potency [2]: > 20.6 µM
activity change, negative = inhibition [7]: 7.12% [at 6.83 µM]
activity change, negative = inhibition [8]: -13.8% [at 3.88 µM]

N[C@@H](C(=O)O)c1cc(O)ccc1Cl
Potency [1]: 15.8 µM (active)
Potency [2]: > 46 µM
Potency [9]: > 46 µM
Potency [3]: inactive
Potency [4]: inactive
Potency [10]: inactive
Potency [6]: inactive
Potency [7]: inactive
Potency [8]: inactive

C[C@H](O)CO[C@H]1[C@H]2O[C@H]3[C@H](O)[C@@H](O)[C@@H](O[C@H]4[C@H](O)[C@@H](O)[C@@H](O[C@H]5[C@H](O)[C@@H](O)[C@@H](O[C@H]6[C@H](O)[C@@H](OC[C@H](C)O)[C@@H](O[C@H]7[C@H](O)[C@@H](OC[C@H](C)O)[C@@H](O[C@H]8[C@H](O)[C@@H](O)[C@@H](O[C@@H]([C@@H]1O)[C@@H](CO)O2)O[C@@H]8CO)O[C@@H]7CO)O[C@@H]6CO)O[C@@H]5CO)O[C@@H]4CO)O[C@@H]3CO
Potency [2]: > 46 µM
Potency [9]: > 46 µM
Potency [3]: inactive
Potency [5]: inactive
Potency [6]: inactive
Potency [7]: inactive
Potency [8]: inactive

CN1Cc2c(C(=O)OC(C)(C)C)ncn2-c2ccsc2C1=O
Potency [1]: 15.8 µM (active)
Potency [2]: > 46 µM
Potency [3]: inactive
Potency [12]: 5.01 µM (active)
Potency [13]: 1.26 µM (active)
Potency [5]: inactive
Potency [6]: inactive
Potency [7]: inactive
Potency [8]: inactive

CSc1cc2c(cc1C(F)(F)F)N(C(=O)Nc1cccnc1)CC2
Potency [1]: 0.000794 µM (active)
Potency [2]: > 46 µM
Potency [9]: > 46 µM
Potency [3]: inactive
Potency [12]: 0.0063 µM (active)
Potency [10]: inactive
Potency [6]: inactive
Potency [7]: inactive
Potency [8]: inactive

Cc1ncc2c(c1O)COP(=O)(O)OC2
Potency [2]: > 46 µM
Potency [9]: > 46 µM
Potency [3]: inactive
Potency [4]: inactive
Potency [5]: inactive
Potency [6]: inactive
Potency [7]: inactive
Potency [8]: inactive

CNCCCCCCCCSc1nc(C(C)C)ccc1C(=O)c1cccs1
Potency [1]: 31.6 µM (active)
Potency [2]: > 46 µM
Potency [9]: > 46 µM
Potency [3]: inactive
Potency [11]: 2.51 µM (active)
Potency [10]: inactive
Potency [14]: 0.0063 µM (active)
Potency [7]: inactive
Potency [8]: inactive

— PubChem BioAssay (NCATS)
